# Screening results: PubChem BioAssay, several laboratories
# BCLXL inh – inhibitors of human Bcl-xL, primary screen, biochemical, fluorescence polarization, HTS. Bcl-2-like protein 1 (Homo sapiens), Q07817. GST-Bcl-xL / FITC-Bim BH3 peptide fluorescence polarization. inhibition, % at 10.9 µM. 0.7% of 320,000 active. AID 2129, 2009;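 active means inhibition above the mean of all tested compounds plus 3 SD, cutoff set per campaign, cut at about 30% in these data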;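 further: inhibitors lower millipolarization by displacing the labeled peptide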
# MCL1-BIM inh – inhibitors of MCL1 binding to BIM-BH3, primary screen, biochemical, fluorescence polarization; Induced myeloid leukemia cell differentiation protein Mcl-1 (Homo sapiens), Q07820; GST-MCL1 / FITC-Bim-BH3 fluorescence polarization; inhibition, % at 10.9 µM; 0.68% of 320,000 active; AID 2057, 2009;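 active means inhibition above the mean inhibition of all tested compounds plus 3 SD, set per campaign, cut at about 40% in these data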;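 further: higher means more loss of mP so more displacement of Bim peptide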
# Target sequence (Q07820 whole entry, looked up): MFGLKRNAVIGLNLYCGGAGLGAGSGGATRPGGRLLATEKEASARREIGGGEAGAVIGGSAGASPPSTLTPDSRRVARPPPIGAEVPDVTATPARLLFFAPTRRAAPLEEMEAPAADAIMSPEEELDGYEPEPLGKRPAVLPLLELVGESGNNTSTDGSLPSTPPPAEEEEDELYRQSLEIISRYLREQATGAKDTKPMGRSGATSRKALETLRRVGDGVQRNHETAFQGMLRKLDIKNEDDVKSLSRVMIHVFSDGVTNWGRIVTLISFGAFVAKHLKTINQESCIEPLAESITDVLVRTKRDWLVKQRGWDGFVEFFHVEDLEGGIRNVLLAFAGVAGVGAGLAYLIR
# EBV gp42 inh – Epstein-Barr virus gp42 inhibitors, primary screen, biochemical, uHTS, fluorescence polarization; Glycoprotein 42 (Epstein-Barr virus (strain AG876)), Q1HVG2; Fluorescence polarization binding assay, mP read-out; inhibition, % (tested at 21.74 µM); 0.42% of 220,000 active; in the data active means inhibition above about 50%
# Target sequence (Q1HVG2 whole entry, looked up): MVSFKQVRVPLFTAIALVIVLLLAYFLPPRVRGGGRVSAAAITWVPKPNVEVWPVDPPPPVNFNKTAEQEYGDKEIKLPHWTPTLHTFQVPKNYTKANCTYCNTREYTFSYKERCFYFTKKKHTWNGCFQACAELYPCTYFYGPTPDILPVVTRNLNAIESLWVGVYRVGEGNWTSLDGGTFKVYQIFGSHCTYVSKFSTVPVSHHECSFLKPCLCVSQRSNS
# MEX-5 binding – MEX-5 zinc finger RNA-binding disruptors – biochemical, C. elegans, fluorescence polarization, MLPCN library, primary screen; MEX-5/FITC-TCR2 RNA binding; active compounds read low; activity score (negative = inhibition of binding), % at 10 µM; 0.38% of 300,000 active; AID 1832, 2009;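 active means inhibition past about -25% in most replicates, and total fluorescence under double the plate's negative control median, limit read from the data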
# GLD-1 RNA inh – GLD-1/TGE RNA complex disruptors, primary screen, biochemical, fluorescence polarization; Female germline-specific tumor suppressor gld-1 (Caenorhabditis elegans), Q17339; purified GLD-1 + fluorescein TGE RNA; inhibition, % at 5.96 µM; 0.44% of 320,000 active;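 active means percent inhibition above a per-plate cutoff, the plate mean of test compounds plus 3 SD, cut at about 30% in these data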
# Bcl-xL conf – Bcl-xL inhibitors blocking Bim BH3 binding, confirmation, counter-screen for MCL1 inhibitor project, biochemical, fluorescence polarization; GST-Bcl-xL / FITC-Bim BH3 peptide FP binding; inhibition, % at 10.9 µM; 54% of 1,700 active; shares compounds with MCL1-BIM inh;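 active means inhibition above a cutoff equal to the mean inhibition of all tested compounds plus 3 SD, cut at about 30% in these data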
# MCL1 inh confirm – inhibitors of MCL1 binding to BIM-BH3, confirmation, biochemical, fluorescence polarization, triplicate. shares compounds with MCL1-BIM inh. GST-MCL1 / FITC-Bim-BH3 fluorescence polarization. inhibition, % at 10.9 µM. 61% of 1,700 active;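 active means inhibition above the average of all tested compounds plus 3 SD, cut at about 40% in these data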
# GLD-1 TGE cf – GLD-1/TGE RNA binding inhibitors, retest, confirmation, biochemical, fluorescence polarization, triplicate; AID 2459, 2010; inhibition, % at 5.96 µM; shares compounds with GLD-1 RNA inh; GLD-1/FL-TGE RNA fluorescence polarization; 10% of 550 active;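 active means average inhibition across triplicates above the hit cutoff set in the primary screen, cut at about 32% in these data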
# Hits are given with their value; n = inactive; x = no result shown. In the library only some 1.3% were active in any assay of this set; here they are far more common.
SMILES,BCLXL inh,MCL1-BIM inh,EBV gp42 inh,MEX-5 binding,GLD-1 RNA inh,Bcl-xL conf,MCL1 inh confirm,GLD-1 TGE cf
O=C1c2ccccc2C(=O)c2c1cccc2N(CCO)CCO,72,65,x,-42,46,58,77,50
CCCC(=O)NCc1ccc2c(c1)cc(C)n2C,48.3,52.4,n,n,54.3,n,n,n
N#Cc1ccsc1NC(=O)CN1C(=O)NC2(CCCC2)C1=O,65.5,70.8,x,n,53.9,59.2,94.2,n
CN(C)S(=O)(=O)c1cc(NC(=O)CN2CCCc3ccccc32)ccc1Cl,n,n,n,n,n,x,x,x
c1ccc2sc(NCC3CCCO3)nc2c1 (centres undefined),n,n,n,n,n,x,x,x
CN(Cc1ccccc1)C(=O)[C@@H]1CCCN1S(=O)(=O)c1ccc(Cl)cc1,n,n,x,n,n,x,x,x
OCCC1CN(Cc2cccc3nccnc23)CCN1Cc1ccc(F)cc1 (centres undefined),60,60,n,n,46,n,n,n
c1ccc(SCCN2CCN(c3ccccc3)CC2)cc1,n,n,x,n,n,x,x,x
COc1cc(NS(=O)(=O)c2ccc(NC(=S)NC(=O)COc3ccccc3OC)cc2)nc(OC)n1,n,n,n,n,n,x,x,x
O=C(CN1CCN(S(=O)(=O)c2ccc(F)cc2)CC1)Nc1cc(C(F)(F)F)ccc1Cl,n,n,n,n,n,x,x,x
CCOC(=O)c1nnsc1Nc1ccc(C)c(C)c1,n,n,n,n,n,x,x,x
CCCN(CC(=O)Nc1ccccc1C)C(=O)C1CC(=O)N(c2cccc(C)c2C)C1 (centres undefined),n,n,x,n,n,x,x,x
COC(=O)c1ccc2c(c1)SC1=C(CCCC1=O)N2,148,177,146,n,96,118,161,48
O=C1CC(/C=C/c2ccccn2)=Nc2ccccc2N1,56,53,n,n,32,n,n,n
Cc1ccc(NC(=O)CS(=O)CC(=O)Nc2ccccc2-c2ccc(C)o2)cc1 (centres undefined),72.2,88.3,x,n,65.8,n,n,n
COc1ccc2[nH]c(C)c(CCN(Cc3cccs3)C(=S)Nc3ccc(F)cc3)c2c1,73,75,n,n,49,41,52,n
CNc1cccc2c1C(=O)c1ccccc1C2=O,82,92,78,n,46,84,95,n
CCOc1ccc(N=C/C=C/c2ccccc2)c(O)c1,83.8,87.2,n,n,72.1,n,n,n
COc1ccc(NC(=O)CN(C)C(=O)c2cc3c(cc2Cl)N2CCCCCC2=NS3(=O)=O)cc1,n,n,x,n,n,x,x,x
O=C1CCCN1S(=O)(=O)c1ccc(F)cc1,n,n,x,n,n,x,x,x
C=C1c2cccc(O)c2C(O)=C2C(=O)[C@]3(O)C(O)=C(C(N)=O)C(=O)[C@@H](N(C)C)[C@@H]3[C@@H](O)[C@H]12,63.8,107.5,n,-31.8,36.4,36.0,86.7,n
O=c1[nH]c2cc3c(cc2cc1CN(Cc1nnnn1CC1CCCO1)C1CCCCC1)OCO3 (centres undefined),77,85,57,n,43,45,68,n
O=C(c1ccccc1)c1nn(-c2ccc(Cl)cc2)cc1C(=O)c1cc2ccccc2oc1=O,n,n,n,n,n,x,x,x
Cc1cc(C(=O)NNC(=O)c2ccc(C)s2)c(C)o1,n,n,x,n,n,x,x,x
CN1C(=O)c2ccccc2C(C(=O)O)C1c1cccc(Cl)c1 (centres undefined),n,n,n,n,n,x,x,x
SMILES,BCLXL inh,MCL1-BIM inh,EBV gp42 inh,MEX-5 binding,GLD-1 RNA inh,Bcl-xL conf,MCL1 inh confirm,GLD-1 TGE cf
O=C1C2C3C=CC(C4CC34)C2C(=O)N1/N=C/c1ccc(-c2ccc(F)cc2[N+](=O)[O-])o1 (centres undefined),74,84,n,n,55,n,n,n
CCn1c2ccccc2c2cc(N)ccc21,n,n,n,n,n,x,x,x
CCCCOc1ccc(CC2CCC(=O)NC2=O)cc1 (centres undefined),n,n,n,n,n,x,x,x
CCOC(=O)N1CCc2[nH]c3ccc(C)cc3c2C1,65.8,62.5,n,n,52.8,n,n,n
Cc1ccc(-c2cc(-c3ccco3)c(C#N)c(=O)[nH]2)cc1,78.7,96.2,n,-40.1,50.2,n,53.1,n
Cc1cc(Cn2nc(-c3ccccc3)cc2C(=O)NCc2cccs2)on1,n,n,x,n,n,x,x,x
O=C(NNc1ccccc1[N+](=O)[O-])Nc1ccc(Cl)c(Cl)c1,n,n,n,n,n,x,x,x
CCCCC1OC23CCCCC2C(C#N)(C(=N)O3)C1(C#N)C#N (centres undefined),78,78,n,n,54,n,n,n
COc1ccc(NC(=O)Nc2cc(C)cc(C)c2)cn1,58.4,58.0,n,-36.4,48.0,62.2,79.5,42.6
Cc1ccc(-c2csc(N3CCN(CCCn4c(-c5ccncc5)nc5ccccc54)CC3)n2)cc1,n,n,x,n,n,x,x,x
Cc1cccc(-n2c(SCc3cc(=O)n4ccsc4n3)nc3ccccc32)c1,73.4,66.7,77.9,n,42.5,63.4,88.8,n
CC(OC(=O)/C(C#N)=C/c1ccc(N(C)C)cc1)C(=O)NCc1ccco1 (centres undefined),110.6,128.8,x,n,76.8,99.0,141.9,56.0
O=C1/C(=C\c2ccco2)NC(=S)N1c1ccccc1,33.9,49.7,n,n,55.0,n,n,n
O=Cc1c(N2CCN(CCO)CC2)nc2ccccn2c1=O,60.2,68.9,x,n,41.4,54.5,76.6,n
O=C(NCc1n[nH]c(=O)c2ccccc12)C1CC(=O)N(c2ccccc2)C1 (centres undefined),n,n,x,n,n,x,x,x
Cc1ccccc1CS(=O)(=O)CCC(=O)NCCN1CCN(c2cccc(Cl)c2)CC1,62.4,58.9,n,n,62.1,n,n,n
COc1ccc(CCNC(=O)CC2SC(=NCCc3ccccc3)NC2=O)cc1OC (centres undefined),n,n,n,n,n,x,x,x
Cc1cc2cc(CNC(=O)c3ccc4c(c3)OCO4)ccc2[nH]1,37.2,53.5,x,n,33.5,n,n,n
